The values below come from PubChem BioAssay (NCI).

This is part of a sample that, as a whole, favours compounds with a hit. Of some 83,000 tested, about 20% had one in any assay.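 The test compound was applied at a single concentration to cells in 96-well plates for 48 hours, and percent growth was recorded.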 A number with no mark means an inactive call. Active and inactive are the calls of the source. Rule for the calls: active = growth percent below 10; inactive = the rest.

Test systems include SK-MEL-2 melanoma; SN12C renal; UO-31 renal; TK-10 renal; ACHN renal; CAKI-1 renal; A498 renal; CCRF-CEM leukemia; MOLT-4 leukemia.
Holding throughout (assay): NCI-60 one-dose screen, 48 h (100 = growth as untreated, 0 = no growth, -100 = all killed)
What all share (settings): 10 µM

As for `OC(CNC1CCCC1)Cn1c2ccccc2c2ccccc21` (stereo not given), the growth with SK-MEL-2 melanoma was 48.9%; with SN12C renal, 50.7%; with UO-31 renal, 12.3%; with TK-10 renal, 29.2%; in the test on ACHN renal, 15.1%; in the test with CAKI-1 renal, 31.8%. Besides, the growth in the test with A498 renal was 58%; in the test with CCRF-CEM leukemia, 4.28% (active); with MOLT-4 leukemia, -13.9% (active).
Consider `CC(C)C(C)C(N)C(=O)O` (stereo not given), for which the growth is 101% with SK-MEL-2 melanoma; 106% in the test on SN12C renal; 85.6% in the test on UO-31 renal; 95.4% with TK-10 renal; 99% with ACHN renal; 99% with CAKI-1 renal. Also, the growth in the test with A498 renal is 109%; in the test on CCRF-CEM leukemia it was 95.1%; in the test on MOLT-4 leukemia, 93%.
Take `Nc1ncc(-c2ccc(C(F)(F)F)cc2)c(NC2CCCCCC2)n1`: the growth with SK-MEL-2 melanoma is 0.455% (active); in the test on SN12C renal, 29.9%; in the test on UO-31 renal it was 23.6%; in the test with TK-10 renal, 36.9%; with ACHN renal, 16.4%; with CAKI-1 renal, 55.8%. Moreover, the growth is 58.8% with A498 renal, 31.1% with CCRF-CEM leukemia and 57.5% in the test with MOLT-4 leukemia.
Turning to `O=C1/C(=C/c2ccc(O)cc2)CSc2ccc(Cl)cc21`, the growth was 97.8% with SK-MEL-2 melanoma; 81.5% with SN12C renal; 73.1% with UO-31 renal; 103% with TK-10 renal; 88.9% in the test with ACHN renal; 79.9% in the test with CAKI-1 renal. The growth in the test with A498 renal was 99.5%; in the test with CCRF-CEM leukemia, 12.4%; in the test on MOLT-4 leukemia, 22.3%.
Regarding `O/N=C1\CCC2CCCCC2C1` (stereo not given), the growth in the test on SK-MEL-2 melanoma was 101%; in the test with SN12C renal, 113%; with UO-31 renal, 95.5%; in the test on TK-10 renal it was 101%; in the test on ACHN renal, 97.3%; in the test with CAKI-1 renal, 96.2%. For the same compound, the growth in the test on A498 renal is 103%; in the test on CCRF-CEM leukemia it was 103%; in the test with MOLT-4 leukemia it was 98.6%.
As to `COc1cccc2c1C(=O)c1c(O)c3c(c(O)c1C2=O)C[C@@](O)(C(=O)COC(=O)c1cccnc1)C[C@@H]3OC1CC(N)C(O)C(C)O1` (stereo not given in full), the growth in the test on SK-MEL-2 melanoma was -71.1% (active); in the test with SN12C renal, 6.29% (active); with UO-31 renal, -40.4% (active); in the test with TK-10 renal, -9.29% (active); in the test with ACHN renal, -7.12% (active); with CAKI-1 renal it was -40.7% (active). Also, the growth in the test on A498 renal is -56.6% (active); in the test with CCRF-CEM leukemia, 0.652% (active); in the test with MOLT-4 leukemia, -24.8% (active).
On to `C#CCn1c(-c2cccc(OCCCCl)c2)nc2c1c(=O)n(C)c(=O)n2C`, for which the growth with SK-MEL-2 melanoma was 81%; in the test with SN12C renal, 84.5%; in the test on UO-31 renal, 50.5%; with TK-10 renal, 101%; with ACHN renal, 76.6%; in the test on CAKI-1 renal, 69.2%. Besides, the values for the growth with A498 renal, in the test on CCRF-CEM leukemia and in the test on MOLT-4 leukemia were 83.6%, 13% and 2.33% (active), respectively.
As to `CC1=CSC2=NC(c3ccc(Cl)c(Cl)c3)=CC(c3ccc(Cl)cc3)N12` (stereo not given), the growth is -14.1% (active) in the test on SK-MEL-2 melanoma; 13.7% in the test with SN12C renal; 7.9% (active) in the test on UO-31 renal; 18.6% in the test on TK-10 renal; 13.5% with ACHN renal; 5.28% (active) in the test with CAKI-1 renal. In addition, the growth was -12% (active) in the test on A498 renal, 31.9% with CCRF-CEM leukemia and 35.2% in the test with MOLT-4 leukemia.
Consider `Nc1nc2c(ncn2C2OC3COP(=O)(O)OC4C(COP(=O)(O)OC2C3O)OC(n2cnc3c(N)ncnc32)C4O)c(=O)[nH]1` (stereo not given), for which the growth with SK-MEL-2 melanoma was 115%; with SN12C renal, 106%; in the test on UO-31 renal it was 104%; in the test on TK-10 renal it was 112%; in the test with ACHN renal, 105%; in the test with CAKI-1 renal, 100%. The growth in the test with A498 renal is 5.1% (active); in the test on CCRF-CEM leukemia, 97.8%; in the test on MOLT-4 leukemia, 92.8%.
`O=C(NC1CCN(Cc2ccccc2)CC1)c1cc(-c2ccncc2)nc2ccc(Cl)cc12`: the growth was 44.1% with SK-MEL-2 melanoma; 27.3% in the test on SN12C renal; 11.9% in the test on UO-31 renal; 61.4% in the test on TK-10 renal; 19.9% with ACHN renal; 13.4% in the test on CAKI-1 renal. In addition, the growth in the test with A498 renal is 11%; with CCRF-CEM leukemia, 2.77% (active); in the test on MOLT-4 leukemia it was 7.58% (active).
As for `COc1cc(C(=O)n2nc(N)c3c(C)cc(C)nc32)cc(OC)c1OC`, the growth is 30.3% in the test on SK-MEL-2 melanoma; 79.8% in the test with SN12C renal; 84.7% in the test with UO-31 renal; 98.3% in the test with TK-10 renal; 91.9% in the test with ACHN renal; 76.7% in the test with CAKI-1 renal. The growth was 60.2% in the test with A498 renal, 57.6% in the test with CCRF-CEM leukemia and 36% with MOLT-4 leukemia.
In the case of `O=NN(CCCl)C(=O)NCc1ccc(-c2ccc(CNC(=O)N(CCCl)N=O)cc2)cc1`, the growth in the test on SK-MEL-2 melanoma was 95.1%; in the test with SN12C renal it was 97.8%; in the test with UO-31 renal, 67.7%; with TK-10 renal, 105%; in the test on ACHN renal it was 105%; in the test with CAKI-1 renal, 96.6%. Further, the growth in the test on A498 renal was 102%; in the test on CCRF-CEM leukemia it was 93.3%; with MOLT-4 leukemia, 82.3%.
As to `O=c1c2cccc3c(Nc4ccc(Br)cn4)ccc(c32)c2nc3ccccc3n12`, the growth with SK-MEL-2 melanoma was 108%; in the test on SN12C renal it was 92.3%; in the test on UO-31 renal it was 52.1%; in the test on TK-10 renal, 78.1%; with ACHN renal it was 90.2%; in the test on CAKI-1 renal it was 83.9%. Moreover, the growth with A498 renal is 93.9%; with CCRF-CEM leukemia, 97.9%; in the test with MOLT-4 leukemia it was 92.9%.
Take `Cc1ccc(C(=O)O)c(N)c1C`: the growth in the test on SK-MEL-2 melanoma was 89.3%; in the test on SN12C renal, 106%; in the test with UO-31 renal, 57.6%; in the test with TK-10 renal, 122%; with ACHN renal, 103%; in the test with CAKI-1 renal, 92.6%. The growth was 108% with A498 renal, 93.4% with CCRF-CEM leukemia and 93.6% with MOLT-4 leukemia.
For `FC(F)(F)c1ccc(-c2ncc(-c3ccc(C(F)(F)F)cc3)c(NCc3cc(C(F)(F)F)cc(C(F)(F)F)c3)n2)cc1`, the growth was 69.9% in the test with SK-MEL-2 melanoma; 34.2% with SN12C renal; 37.1% in the test with UO-31 renal; 86.9% in the test on TK-10 renal; 27.4% in the test on ACHN renal; 37.5% in the test with CAKI-1 renal. Also, the results for the growth in the test with A498 renal, in the test with CCRF-CEM leukemia and in the test on MOLT-4 leukemia were 54.1%, 46.7% and 59.3%, respectively.
